# In article PMC7862700, “An all-to-all approach to the identification of sequence-specific readers for epigenetic DNA modifications on cytosine”:
# What was measured:
# Test in all cases: DAPPL (digital affinity profiling via proximity ligation, sequencing); 10 mM Tris-HCl pH 7.5, 50 mM NaCl, 1 mM DTT, 4% glycerol, room temperature, 30 min; GST-TFs on glutathione beads, 16-mer random dsDNA library, 0.1% formaldehyde crosslink after washing; high values mean tight binding
# FLI1 = biological target: T1, FLI1 (Homo sapiens, UniProt Q01543 1-452); conditions: protein: recombinant; tags: N-terminal GST; dsDNA, one strand shown
# T1 sequence: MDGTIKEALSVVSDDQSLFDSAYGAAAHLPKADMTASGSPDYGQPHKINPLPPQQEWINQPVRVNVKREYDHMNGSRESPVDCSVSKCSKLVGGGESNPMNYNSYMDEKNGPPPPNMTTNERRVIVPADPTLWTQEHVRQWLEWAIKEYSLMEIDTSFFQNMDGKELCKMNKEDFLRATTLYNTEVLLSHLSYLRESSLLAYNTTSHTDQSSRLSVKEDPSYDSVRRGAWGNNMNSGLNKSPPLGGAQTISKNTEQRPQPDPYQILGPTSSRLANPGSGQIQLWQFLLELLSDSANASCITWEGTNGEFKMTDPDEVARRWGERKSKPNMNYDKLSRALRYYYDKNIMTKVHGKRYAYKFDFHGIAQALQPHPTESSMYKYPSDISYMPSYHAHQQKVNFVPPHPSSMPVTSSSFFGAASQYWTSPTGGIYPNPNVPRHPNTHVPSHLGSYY
# Summary of the method: (§1)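 Sequencing on an Illumina NextSeq500 followed washing, crosslinking with 0.1% formaldehyde, proximity ligation (BsaI/T4 ligase, 1 h, 37 °C) and PCR amplification of pools that had been incubated for 30 min at room temperature with 200 nmole of a random double-stranded 16-mer DNA library in Tris/NaCl/DTT/glycerol buffer. Each pool held DNA-barcoded human transcription factors, expressed in yeast as GST fusions and captured on glutathione beads, plus a tag-only sample. Binding signal is a hexamer's read frequency for a factor divided by its frequency in the tag-only sample.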
# ELK1 = biological target: T2, ELK1 (Homo sapiens, UniProt P19419 1-428); conditions: protein: recombinant; tags: N-terminal GST; dsDNA, one strand shown
# T2 sequence: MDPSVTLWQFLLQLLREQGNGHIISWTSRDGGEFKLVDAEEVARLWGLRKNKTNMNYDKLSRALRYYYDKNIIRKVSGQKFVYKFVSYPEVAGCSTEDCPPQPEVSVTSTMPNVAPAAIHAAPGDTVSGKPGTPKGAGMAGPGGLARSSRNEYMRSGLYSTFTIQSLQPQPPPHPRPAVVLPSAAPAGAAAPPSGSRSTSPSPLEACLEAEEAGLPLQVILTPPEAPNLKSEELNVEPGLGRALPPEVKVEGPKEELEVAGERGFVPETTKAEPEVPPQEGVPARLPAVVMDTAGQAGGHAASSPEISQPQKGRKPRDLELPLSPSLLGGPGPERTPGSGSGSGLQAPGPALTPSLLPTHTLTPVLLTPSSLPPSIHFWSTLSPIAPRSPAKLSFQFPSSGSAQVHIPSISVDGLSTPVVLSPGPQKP
# Summary of the method: as §1
# GABPA = biological target: T3, GABPA (Homo sapiens, UniProt Q06546 1-454); conditions: protein: recombinant; tags: N-terminal GST; dsDNA, one strand shown
# T3 sequence: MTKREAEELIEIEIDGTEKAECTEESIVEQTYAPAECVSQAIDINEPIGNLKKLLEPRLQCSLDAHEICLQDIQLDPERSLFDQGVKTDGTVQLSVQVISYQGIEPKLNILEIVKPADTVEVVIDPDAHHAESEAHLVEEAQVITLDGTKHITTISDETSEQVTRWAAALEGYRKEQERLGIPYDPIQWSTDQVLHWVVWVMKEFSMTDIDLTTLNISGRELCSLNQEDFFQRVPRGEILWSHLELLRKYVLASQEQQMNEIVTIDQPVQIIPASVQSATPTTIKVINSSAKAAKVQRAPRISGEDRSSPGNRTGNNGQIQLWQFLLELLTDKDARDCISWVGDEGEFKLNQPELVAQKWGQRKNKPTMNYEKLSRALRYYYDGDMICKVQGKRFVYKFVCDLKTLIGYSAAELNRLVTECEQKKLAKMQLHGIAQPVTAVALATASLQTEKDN
# Summary of the method: as §1
# ERG = biological target: T4, ERG (Homo sapiens, UniProt P11308 1-479); conditions: protein: recombinant; tags: N-terminal GST; dsDNA, one strand shown
# T4 sequence: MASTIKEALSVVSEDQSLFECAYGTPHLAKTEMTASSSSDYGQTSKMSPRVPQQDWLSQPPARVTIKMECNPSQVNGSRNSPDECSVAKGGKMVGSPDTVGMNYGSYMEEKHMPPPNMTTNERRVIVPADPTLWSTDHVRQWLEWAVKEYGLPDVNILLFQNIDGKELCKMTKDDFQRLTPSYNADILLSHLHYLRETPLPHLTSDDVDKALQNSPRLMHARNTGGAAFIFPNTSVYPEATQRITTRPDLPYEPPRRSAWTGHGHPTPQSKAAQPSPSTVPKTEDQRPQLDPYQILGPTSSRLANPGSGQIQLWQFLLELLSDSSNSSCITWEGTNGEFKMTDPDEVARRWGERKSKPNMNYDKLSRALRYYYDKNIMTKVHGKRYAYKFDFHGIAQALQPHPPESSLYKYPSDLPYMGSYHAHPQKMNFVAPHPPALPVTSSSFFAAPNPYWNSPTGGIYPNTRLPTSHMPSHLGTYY
# Summary of the method: as §1
# ELF1 = ELF1 (Homo sapiens, UniProt P32519 1-619); conditions: protein: recombinant; tags: N-terminal GST; dsDNA, one strand shown
# Summary of the method: as §1
# EHF = biological target: T5, EHF (Homo sapiens, UniProt Q9NZC4 1-300); conditions: protein: recombinant; tags: N-terminal GST; dsDNA, one strand shown
# T5 sequence: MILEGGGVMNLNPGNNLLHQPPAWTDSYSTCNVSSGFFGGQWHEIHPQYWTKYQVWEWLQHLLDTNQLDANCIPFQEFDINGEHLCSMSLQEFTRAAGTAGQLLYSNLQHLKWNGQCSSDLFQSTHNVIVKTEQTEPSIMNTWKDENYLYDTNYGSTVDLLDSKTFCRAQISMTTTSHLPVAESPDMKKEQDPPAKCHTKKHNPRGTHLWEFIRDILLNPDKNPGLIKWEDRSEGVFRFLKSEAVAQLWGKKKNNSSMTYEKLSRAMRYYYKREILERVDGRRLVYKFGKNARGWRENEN
# Summary of the method: as §1
# SPI1 = SPI1 (Homo sapiens, UniProt P17947 1-270); conditions: protein: recombinant; tags: N-terminal GST; dsDNA, one strand shown
# Summary of the method: as §1
# SPIB = SPIB (Homo sapiens, UniProt Q01892 1-262); conditions: protein: recombinant; tags: N-terminal GST; dsDNA, one strand shown
# Summary of the method: as §1
# ELK3 = biological target: T6, ELK3 (Homo sapiens, UniProt P41970 1-407); conditions: protein: recombinant; tags: N-terminal GST; dsDNA, one strand shown
# T6 sequence: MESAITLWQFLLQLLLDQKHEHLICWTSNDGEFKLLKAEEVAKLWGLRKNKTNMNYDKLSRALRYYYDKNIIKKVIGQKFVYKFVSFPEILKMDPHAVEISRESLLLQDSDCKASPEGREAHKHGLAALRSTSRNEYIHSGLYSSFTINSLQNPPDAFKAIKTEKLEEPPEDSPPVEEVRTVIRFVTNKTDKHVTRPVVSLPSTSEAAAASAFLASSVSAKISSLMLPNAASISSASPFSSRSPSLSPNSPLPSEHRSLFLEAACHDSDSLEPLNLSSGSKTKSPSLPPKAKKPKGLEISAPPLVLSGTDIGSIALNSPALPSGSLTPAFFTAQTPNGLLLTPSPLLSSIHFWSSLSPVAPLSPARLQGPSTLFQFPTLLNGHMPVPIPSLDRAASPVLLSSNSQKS
# Summary of the method: as §1
# FEV = biological target: T7, FEV (Homo sapiens, UniProt Q99581 1-238); conditions: protein: recombinant; tags: N-terminal GST; dsDNA, one strand shown
# T7 sequence: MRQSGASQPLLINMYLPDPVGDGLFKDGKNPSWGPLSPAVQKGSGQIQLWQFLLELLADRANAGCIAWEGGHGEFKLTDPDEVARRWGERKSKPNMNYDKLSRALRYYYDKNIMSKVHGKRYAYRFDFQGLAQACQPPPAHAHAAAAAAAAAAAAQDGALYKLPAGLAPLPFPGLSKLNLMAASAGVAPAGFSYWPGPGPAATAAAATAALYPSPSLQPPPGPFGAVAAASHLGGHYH
# Summary of the method: as §1
# ETV5 = ETV5 (Homo sapiens, UniProt P41161 1-510); conditions: protein: recombinant; tags: N-terminal GST; dsDNA, one strand shown
# Summary of the method: as §1
# HSF1 = HSF1 (Homo sapiens, UniProt Q00613 1-529); conditions: protein: recombinant; tags: N-terminal GST; chain copies: 3; dsDNA, one strand shown
# Summary of the method: as §1
# SPIC = biological target: T8, SPIC (Homo sapiens, UniProt Q8N5J4 1-248); conditions: protein: recombinant; tags: N-terminal GST; dsDNA, one strand shown
# T8 sequence: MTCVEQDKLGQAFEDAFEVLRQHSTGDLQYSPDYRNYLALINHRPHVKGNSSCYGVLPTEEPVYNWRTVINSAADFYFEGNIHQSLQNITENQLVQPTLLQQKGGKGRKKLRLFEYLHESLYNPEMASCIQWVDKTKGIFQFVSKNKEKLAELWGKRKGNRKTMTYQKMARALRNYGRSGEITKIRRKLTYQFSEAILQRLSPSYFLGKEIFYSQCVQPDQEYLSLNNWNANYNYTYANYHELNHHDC
# Summary of the method: as §1
# ELF4 = ELF4 (Homo sapiens, UniProt Q99607 1-663); conditions: protein: recombinant; tags: N-terminal GST; dsDNA, one strand shown
# Summary of the method: as §1
# ELK4 = biological target: T9, ELK4 (Homo sapiens, UniProt P28324-2 1-405); conditions: protein: recombinant; tags: N-terminal GST; dsDNA, one strand shown
# T9 sequence: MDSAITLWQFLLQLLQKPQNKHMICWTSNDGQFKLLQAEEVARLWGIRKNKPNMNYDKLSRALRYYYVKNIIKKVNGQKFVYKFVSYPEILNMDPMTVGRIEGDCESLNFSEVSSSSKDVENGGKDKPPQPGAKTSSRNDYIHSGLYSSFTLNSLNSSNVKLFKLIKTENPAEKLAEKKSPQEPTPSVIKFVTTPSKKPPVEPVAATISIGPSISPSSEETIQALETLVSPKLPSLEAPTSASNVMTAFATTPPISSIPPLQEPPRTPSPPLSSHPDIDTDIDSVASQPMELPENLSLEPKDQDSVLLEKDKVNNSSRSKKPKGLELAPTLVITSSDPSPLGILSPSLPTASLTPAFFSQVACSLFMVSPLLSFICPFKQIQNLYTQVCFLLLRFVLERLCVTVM
# Summary of the method: as §1
# ETV2 = biological target: T10, ETV2 (Homo sapiens, UniProt O00321 1-342); conditions: protein: recombinant; tags: N-terminal GST; dsDNA, one strand shown
# T10 sequence: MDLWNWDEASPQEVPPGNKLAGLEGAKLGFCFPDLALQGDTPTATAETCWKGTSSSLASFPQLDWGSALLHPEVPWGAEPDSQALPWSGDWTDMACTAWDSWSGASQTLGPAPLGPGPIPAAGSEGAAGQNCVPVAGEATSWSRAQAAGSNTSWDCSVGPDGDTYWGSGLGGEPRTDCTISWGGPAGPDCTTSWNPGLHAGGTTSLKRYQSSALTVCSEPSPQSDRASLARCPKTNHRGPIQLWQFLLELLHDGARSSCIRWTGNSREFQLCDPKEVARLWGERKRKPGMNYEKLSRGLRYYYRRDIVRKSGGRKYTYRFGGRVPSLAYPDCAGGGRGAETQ
# Summary of the method: as §1
# ELF3 = biological target: T11, ELF3 (Homo sapiens, UniProt P78545 1-371); conditions: protein: recombinant; tags: N-terminal GST; dsDNA, one strand shown
# T11 sequence: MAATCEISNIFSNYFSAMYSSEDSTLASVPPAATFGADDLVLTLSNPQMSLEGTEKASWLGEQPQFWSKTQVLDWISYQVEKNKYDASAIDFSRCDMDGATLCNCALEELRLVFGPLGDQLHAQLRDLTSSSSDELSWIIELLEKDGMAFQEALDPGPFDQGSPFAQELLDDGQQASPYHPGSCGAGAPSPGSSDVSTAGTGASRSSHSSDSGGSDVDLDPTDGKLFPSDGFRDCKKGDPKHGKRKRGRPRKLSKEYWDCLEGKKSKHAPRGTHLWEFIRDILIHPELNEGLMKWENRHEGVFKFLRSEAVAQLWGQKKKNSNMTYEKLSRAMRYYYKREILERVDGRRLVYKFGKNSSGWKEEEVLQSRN
# Summary of the method: as §1
# CRX = CRX (Homo sapiens, UniProt O43186 1-299); conditions: protein: recombinant; tags: N-terminal GST; dsDNA, one strand shown
# Summary of the method: as §1
# ETV1 = ETV1 (Homo sapiens, UniProt P50549 1-477); conditions: protein: recombinant; tags: N-terminal GST; dsDNA, one strand shown
# Summary of the method: as §1
# Chain of ELF1 (P32519 whole entry): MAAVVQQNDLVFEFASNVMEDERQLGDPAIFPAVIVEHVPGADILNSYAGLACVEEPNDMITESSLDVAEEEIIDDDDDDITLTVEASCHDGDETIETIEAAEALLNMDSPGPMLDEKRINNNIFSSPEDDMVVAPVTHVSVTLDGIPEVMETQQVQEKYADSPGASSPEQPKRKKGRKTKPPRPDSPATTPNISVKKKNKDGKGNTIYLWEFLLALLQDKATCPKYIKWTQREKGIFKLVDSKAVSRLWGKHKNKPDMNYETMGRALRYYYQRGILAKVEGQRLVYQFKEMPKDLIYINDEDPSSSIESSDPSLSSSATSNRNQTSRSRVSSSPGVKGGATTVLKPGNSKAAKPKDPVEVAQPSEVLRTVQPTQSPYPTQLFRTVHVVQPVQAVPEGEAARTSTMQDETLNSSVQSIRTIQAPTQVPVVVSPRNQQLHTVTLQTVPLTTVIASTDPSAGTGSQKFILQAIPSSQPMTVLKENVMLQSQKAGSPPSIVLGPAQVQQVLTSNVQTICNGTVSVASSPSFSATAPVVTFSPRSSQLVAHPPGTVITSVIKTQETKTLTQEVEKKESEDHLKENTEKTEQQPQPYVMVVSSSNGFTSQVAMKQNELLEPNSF
# Chain of SPIB (Q01892 whole entry): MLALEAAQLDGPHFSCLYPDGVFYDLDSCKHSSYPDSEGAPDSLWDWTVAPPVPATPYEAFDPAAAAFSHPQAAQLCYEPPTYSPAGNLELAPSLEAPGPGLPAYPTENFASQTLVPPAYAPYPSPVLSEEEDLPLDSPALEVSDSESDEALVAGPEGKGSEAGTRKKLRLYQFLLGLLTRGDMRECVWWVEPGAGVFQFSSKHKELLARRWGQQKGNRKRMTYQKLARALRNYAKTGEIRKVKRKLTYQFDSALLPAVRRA
# Chain of CRX (O43186 whole entry): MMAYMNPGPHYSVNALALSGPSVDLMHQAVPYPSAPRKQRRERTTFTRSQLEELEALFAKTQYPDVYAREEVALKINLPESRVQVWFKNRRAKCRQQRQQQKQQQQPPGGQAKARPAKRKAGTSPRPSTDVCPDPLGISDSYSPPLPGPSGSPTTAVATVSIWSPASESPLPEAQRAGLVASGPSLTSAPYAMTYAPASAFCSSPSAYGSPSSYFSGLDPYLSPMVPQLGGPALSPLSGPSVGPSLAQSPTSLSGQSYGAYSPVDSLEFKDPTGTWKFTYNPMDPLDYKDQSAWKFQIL
# Chain of ETV1 (P50549 whole entry): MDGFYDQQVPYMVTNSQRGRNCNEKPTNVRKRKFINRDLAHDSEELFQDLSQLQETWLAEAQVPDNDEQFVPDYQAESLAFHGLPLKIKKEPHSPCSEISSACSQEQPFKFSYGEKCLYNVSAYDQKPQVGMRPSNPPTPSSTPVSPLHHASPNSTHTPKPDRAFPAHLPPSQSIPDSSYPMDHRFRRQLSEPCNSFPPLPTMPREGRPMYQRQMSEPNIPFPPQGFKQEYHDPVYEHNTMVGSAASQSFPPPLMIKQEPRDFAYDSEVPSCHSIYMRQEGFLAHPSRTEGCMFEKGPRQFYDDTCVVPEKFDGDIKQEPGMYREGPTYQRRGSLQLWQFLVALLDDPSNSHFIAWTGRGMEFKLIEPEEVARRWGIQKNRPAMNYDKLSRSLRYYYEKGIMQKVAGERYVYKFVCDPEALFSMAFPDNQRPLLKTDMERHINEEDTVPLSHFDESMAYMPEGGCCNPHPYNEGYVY
# Chain of ELF4 (Q99607 whole entry): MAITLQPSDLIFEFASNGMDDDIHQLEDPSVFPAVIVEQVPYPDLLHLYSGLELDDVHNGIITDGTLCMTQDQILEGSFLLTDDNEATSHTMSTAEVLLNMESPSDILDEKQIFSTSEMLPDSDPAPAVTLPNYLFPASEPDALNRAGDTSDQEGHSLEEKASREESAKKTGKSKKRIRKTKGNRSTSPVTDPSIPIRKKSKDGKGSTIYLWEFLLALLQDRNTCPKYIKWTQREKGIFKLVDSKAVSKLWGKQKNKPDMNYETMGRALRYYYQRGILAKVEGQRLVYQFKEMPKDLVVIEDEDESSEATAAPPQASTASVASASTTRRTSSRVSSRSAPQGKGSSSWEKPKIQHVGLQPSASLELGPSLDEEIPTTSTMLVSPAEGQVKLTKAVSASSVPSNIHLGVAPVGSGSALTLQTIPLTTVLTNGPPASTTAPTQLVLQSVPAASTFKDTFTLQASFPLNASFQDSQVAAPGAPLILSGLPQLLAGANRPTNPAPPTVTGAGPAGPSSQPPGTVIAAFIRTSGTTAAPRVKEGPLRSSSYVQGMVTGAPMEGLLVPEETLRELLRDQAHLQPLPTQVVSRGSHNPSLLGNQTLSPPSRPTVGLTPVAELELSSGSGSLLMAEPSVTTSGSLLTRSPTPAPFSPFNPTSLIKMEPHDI
# Chain of ETV5 (P41161 whole entry): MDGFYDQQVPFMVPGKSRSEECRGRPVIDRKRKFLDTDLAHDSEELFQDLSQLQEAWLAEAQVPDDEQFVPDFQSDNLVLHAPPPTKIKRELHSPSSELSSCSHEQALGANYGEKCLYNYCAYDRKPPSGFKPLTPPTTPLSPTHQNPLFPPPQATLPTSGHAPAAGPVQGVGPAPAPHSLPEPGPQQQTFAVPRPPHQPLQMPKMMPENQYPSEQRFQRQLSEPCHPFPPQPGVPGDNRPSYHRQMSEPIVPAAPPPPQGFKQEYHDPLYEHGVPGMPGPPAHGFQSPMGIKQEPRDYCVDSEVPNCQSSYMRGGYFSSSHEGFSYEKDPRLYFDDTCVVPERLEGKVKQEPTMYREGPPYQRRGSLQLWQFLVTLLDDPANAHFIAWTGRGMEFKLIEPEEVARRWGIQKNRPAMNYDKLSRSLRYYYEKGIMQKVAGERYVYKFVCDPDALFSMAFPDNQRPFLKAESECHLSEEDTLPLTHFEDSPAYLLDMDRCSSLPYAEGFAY
# Chain of HSF1 (Q00613 whole entry): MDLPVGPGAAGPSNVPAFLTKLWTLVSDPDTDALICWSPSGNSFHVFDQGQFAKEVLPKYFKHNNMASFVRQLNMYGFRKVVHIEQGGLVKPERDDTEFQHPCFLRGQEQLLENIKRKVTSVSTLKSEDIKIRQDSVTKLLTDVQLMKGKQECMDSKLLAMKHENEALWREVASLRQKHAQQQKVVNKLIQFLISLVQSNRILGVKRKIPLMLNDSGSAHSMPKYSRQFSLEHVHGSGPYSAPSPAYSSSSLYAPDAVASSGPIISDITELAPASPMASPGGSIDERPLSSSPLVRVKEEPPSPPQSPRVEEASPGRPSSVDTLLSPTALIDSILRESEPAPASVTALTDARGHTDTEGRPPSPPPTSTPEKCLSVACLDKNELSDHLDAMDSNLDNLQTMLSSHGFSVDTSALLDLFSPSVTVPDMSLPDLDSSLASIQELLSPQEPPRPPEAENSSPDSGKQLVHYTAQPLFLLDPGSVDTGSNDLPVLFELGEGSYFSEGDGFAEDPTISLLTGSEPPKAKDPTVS
sequence,measurement,setting,value
CTCACG,binding signal,FLI1,"1.36 fold enrichment (6-mer frequency, TF over GST control)"
same,binding signal,ELK1,"1.33 fold enrichment (6-mer frequency, TF over GST control)"
same,binding signal,GABPA,"1.33 fold enrichment (6-mer frequency, TF over GST control)"
same,binding signal,ERG,"1.33 fold enrichment (6-mer frequency, TF over GST control)"
same,binding signal,ELF1,"1.25 fold enrichment (6-mer frequency, TF over GST control)"
same,binding signal,EHF,"1.31 fold enrichment (6-mer frequency, TF over GST control)"
same,binding signal,SPI1,"1.22 fold enrichment (6-mer frequency, TF over GST control)"
same,binding signal,SPIB,"1.32 fold enrichment (6-mer frequency, TF over GST control)"
same,binding signal,ELK3,"1.41 fold enrichment (6-mer frequency, TF over GST control)"
same,binding signal,FEV,"1.32 fold enrichment (6-mer frequency, TF over GST control)"
same,binding signal,ETV5,"1.4 fold enrichment (6-mer frequency, TF over GST control)"
same,binding signal,HSF1,"1.14 fold enrichment (6-mer frequency, TF over GST control)"
same,binding signal,SPIC,"1.31 fold enrichment (6-mer frequency, TF over GST control)"
same,binding signal,ELF4,"1.33 fold enrichment (6-mer frequency, TF over GST control)"
same,binding signal,ELK4,"1.35 fold enrichment (6-mer frequency, TF over GST control)"
same,binding signal,ETV2,"1.35 fold enrichment (6-mer frequency, TF over GST control)"
same,binding signal,ELF3,"1.26 fold enrichment (6-mer frequency, TF over GST control)"
same,binding signal,CRX,"1.08 fold enrichment (6-mer frequency, TF over GST control)"
same,binding signal,ETV1,"1.22 fold enrichment (6-mer frequency, TF over GST control)"
